Each structure is given as a SMILES string. Hit rate of the full screen: of about 360,000 compounds, about 2,600 (0.72%) were called active. The full list was thinned out, with actives kept by preference. A number with no mark means an inactive call.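 Rule for the calls: active = inhibition above its plate's cutoff, the mean inhibition of sample wells plus 3 SD (cut at about 27% in these data); inactive = the rest.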

Chain of Muscarinic acetylcholine receptor M4 (Homo sapiens) (P08173 whole entry, looked up): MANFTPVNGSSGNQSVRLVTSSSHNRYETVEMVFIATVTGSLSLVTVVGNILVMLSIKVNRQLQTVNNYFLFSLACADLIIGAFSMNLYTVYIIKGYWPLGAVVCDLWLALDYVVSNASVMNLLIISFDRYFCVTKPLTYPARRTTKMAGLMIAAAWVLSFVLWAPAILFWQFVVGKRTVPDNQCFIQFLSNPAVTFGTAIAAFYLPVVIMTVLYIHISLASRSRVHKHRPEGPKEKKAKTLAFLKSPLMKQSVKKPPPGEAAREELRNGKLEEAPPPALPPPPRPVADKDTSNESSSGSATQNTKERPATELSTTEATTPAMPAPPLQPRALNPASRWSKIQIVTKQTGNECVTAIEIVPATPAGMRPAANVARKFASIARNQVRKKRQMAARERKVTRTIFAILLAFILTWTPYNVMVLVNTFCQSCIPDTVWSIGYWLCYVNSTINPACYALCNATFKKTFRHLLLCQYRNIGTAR

This test addresses Muscarinic acetylcholine receptor M4 (Homo sapiens) (UniProt P08173). Nature of the test: CHRM4 blockers of acetylcholine calcium response – CHO cells, Fluo-8 calcium fluorescence, primary screen (AID 624125).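 Note: 0% = acetylcholine EC80 with DMSO and 100% = DMSO without agonist.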 To be noted: CHO-hM4 cells, ACh EC80, Fluo-8 calcium fluorescence; at 3 µM; hits give high values.
With `CN(C)c1ccc(N/C=C/C(=O)C(F)(F)F)cc1`, the inhibition (in general, the relative decrease from the control value, in per cent) was -4.11%. Then `CCCCNc1c(-c2cccc(Sc3ccc(OC)cc3)c2)nc2ccccn12`, with 48.5% (active). The result for `CCOc1ccc(CN2CCN(Cc3ccc(C)o3)CC2CCO)cc1` (stereo unspecified) reads 1.46%; that for `Cc1cc(C)nc(NS(=O)(=O)c2ccc(N3C(=O)C4CCCCC4C3=O)cc2)n1` (stereo unspecified), -3.19%. Regarding `COc1cccc2sc3cc(NCC[C@@H]4CCCN4C)ccc3c(=O)c12`, the inhibition was -7.94%. Then `O=C(Cc1ccc(Cl)cc1)NC(=S)Nc1ccccc1O`, with 59% (active).

With `CCOC(=O)c1cc(-c2ccccc2C)n(Cc2cc(C)no2)n1`, the inhibition was 4.03%. Then `O=CNc1cc(-c2ccc(C(=O)N3CCOCC3)cc2)cn2c(-c3ccc(F)cc3)cnc12`, with 0.14%; and `CCOc1ccc(S(=O)(=O)N(CC(=O)NCC(F)(F)F)Cc2ccco2)cc1`, with -2.55%. As for `O=c1[nH]c2ccccc2n1C1CCN(CCOc2ccccc2)CC1`, the inhibition was -13.4%. Then `CCOc1ccc(N(CC)S(=O)(=O)c2cccc3nsnc23)cc1`, with 4.82%; and `CN(CC#CCC(c1ccccc1)c1ccccc1)C(C)(C)C`, with 78.5% (active). Then `Cc1cc([N+](=O)[O-])c(NC2CCCCC2)c([N+](=O)[O-])c1`, with 7.51%; and `Cc1cccc(NS(=O)(=O)c2ccc(C)c(C(=O)NCc3cccnc3)c2)c1`, with -6.05%; and `COc1ccccc1CNc1nc(Nc2ccccc2Cl)c2sccc2n1`, with 3.54%. Then `Cc1ccc(C(=O)NC(=S)Nc2ccc3[nH]c(=O)[nH]c3c2)cc1C`, with -8.35%; and `CN(C(=O)CN(CCO)CC(=O)N(C)C(C)(C)Cc1ccccc1)C(C)(C)Cc1ccccc1`, with 28.1% (active). As for `C=C(C)c1cccc(C(C)(C)NC(=O)NC2CCCC2)c1`, the inhibition is 4.8%. Then `CCOC(=O)c1ccccc1NC(=O)COC(=O)CCC(=O)N1CCOCC1`, with 2.73%. Then `C#CCNC(=O)C1=C[C@@H](c2ccccc2)[C@H](CCCO)[C@@H](OCC)O1`, with 12.4%; and `O=[N+]([O-])c1ccc(CN2CC(N3CC=CC3)CS2(=O)=O)cc1` (stereo unspecified), with -1.16%. The result for `O=C(/C=C(O)/C=C/c1ccc(O)cc1)/C=C/c1ccc(O)cc1` reads 41.4% (active); that for `O=C(CNS(=O)(=O)c1ccc(Br)s1)NCc1ccc2c(c1)OCO2`, 1.5%; that for `CCC(C)NCCOCCOc1ccc(Br)cc1C` (stereo unspecified), 6.84%.

On to `C=CCn1c(SCC(=O)NCc2ccccc2)nnc1-c1cc(Br)ccc1O`, for which the inhibition is 10.6%.

In the case of `Cc1cc(=O)oc2c3c(cc(OCC(=O)N[C@H](C(=O)O)c4ccccc4)c12)OC(C)(C)CC3`, the inhibition was -5.66%. Turning to `CC(=O)c1ccc(N2CCN(C(=O)c3ccc4nc[nH]c4c3)CC2)cc1`, the inhibition was 4.68%. As for `C=CC1=C(C(=O)O)N2C(=O)[C@@H](NC(=O)/C(=N\OCC(=O)O)c3csc(N)n3)[C@H]2SC1`, the inhibition was -25.2%. Then `Cn1cccc1C(=O)N1CCc2ccccc2C1`, with 10.4%; and `Clc1cccc(Cl)c1Cn1nnc(-c2cccs2)n1`, with -3.16%; and `CCN(CCCCOC(=O)c1ccc(OC)c(OC)c1)C(C)Cc1ccc(OC)cc1` (stereo unspecified), with 61.6% (active). Regarding `Cn1c(-c2ccc(C(=O)c3ccccc3)s2)nc2ccccc21`, the inhibition is 1.58%.

Take `CN(C)c1ccc(/C=C2\NC(=S)N(Cc3ccccc3)C2=O)cc1`: the inhibition was 44.5% (active).

Take `CC(C)[C@@H]1COC(c2cccc(C3=N[C@H](C(C)C)CO3)c2)=N1`: the inhibition is 7.38%. Then `Cc1nc2c(OCc3ccc(Cl)cc3Cl)cccn2c1N(C)CC1CC1`, with 38% (active); and `C=CCOC(=O)C1=C(C)N=C2SCCC(=O)N2C1/C=C/c1ccccc1OC` (stereo unspecified), with 1.49%; and `CC(C)CCNC(=O)c1[nH]c(C(F)(F)F)nc1-c1ccccc1`, with 2.39%. The result for `COc1ccc(N2CCN(C(=O)c3cn(C)c4ccc(S(=O)(=O)N5CCOCC5)cc4c3=O)CC2)cc1` reads -12.4%; that for `COCCN1C(=O)C(=O)/C(=C(/O)c2ccc(S(=O)(=O)N3CCCCC3)cc2)C1c1ccc(OC)c(OC)c1` (stereo unspecified), -5.56%; that for `O=C(Nn1cnc2ccccc2c1=O)c1ccc(F)cc1Cl`, 0.01%. Then `CCCCCCCCn1c2c(c(=N)c3c1CCC3)CCCC2`, with 36.8% (active); and `CCCCNCCS(=O)(=O)NCc1ccccc1`, with 7.64%.

As to `COC(=O)c1c(C)oc(C)c1S(=O)(=O)NCc1ccc(Cl)cc1`, the inhibition is 12.7%.

Regarding `COc1ccc(C(=O)OCC(=O)NCC2CCCO2)cc1[N+](=O)[O-]` (stereo unspecified), the inhibition was -10.6%. The result for `Cc1ccc(OC(=O)c2c(C)nn(-c3ccccc3)c2C)cc1` reads -5.29%; that for `Cc1sc2ncnc(N3CCC(C(=O)NNC(=O)c4ccc(F)cc4)CC3)c2c1C`, -17.4%. Then `Cc1ccc(C(=O)N2CCCc3ccccc32)c(Cl)c1`, with -5.91%; and `Cc1ccc(CNC(=O)Cn2cnc(S(=O)(=O)N3CCCCC3)c2)o1`, with -2.52%; and `CSCCC(NS(=O)(=O)c1ccccc1F)C(=O)N1CC=C(c2ccccc2)CC1` (stereo unspecified), with 3.15%. The result for `Cc1cccc(NC(=O)c2nc(S(=O)(=O)Cc3ccccc3)ncc2Cl)c1` reads 51.3% (active); that for `O=C(C1CCN(CC2CCCCC2)CC1)N1CCCC1`, -6.1%. In the case of `CC(=O)N1CCCc2cc(S(=O)(=O)N3CCCC(C(=O)N4CCN(c5cccc(Cl)c5)CC4)C3)ccc21` (stereo unspecified), the inhibition was 43.8% (active).

In the case of `O=C(NC(Cc1ccc(O)cc1)C(=O)O)/C(=C/c1ccccc1)NC(=O)c1ccccc1` (stereo unspecified), the inhibition is 0.71%.

For `CCOC(=O)N1CCN(C(=O)c2cn(C)c3ccc(S(=O)(=O)N(CC)CC)cc3c2=O)CC1`, the inhibition is -13.5%. Regarding `Cc1cccc(CS(=O)(=O)c2ncc(Cl)c(C(=O)Nc3ccc(F)cc3)n2)c1`, the inhibition was 33.5% (active).

For the molecule `CCCCCCCCCCOC(=O)Cn1c(COc2cccc(OC)c2)[n+](C)c2ccccc21`, the inhibition was 36% (active).

For `CN1CCN(C2Cc3ccc(Cl)cc3Sc3ccc(F)cc32)CC1` (stereo unspecified), the inhibition was 38.1% (active). Then `CCc1ccccc1NC(=O)CN(C)C(=O)COc1ccc(C)nc1[N+](=O)[O-]`, with -2.74%. The result for `C/C(=N\NS(=O)(=O)c1ccc(Cl)cc1)c1ccc(NC(=O)c2ccco2)cc1` reads 7.91%. Then `CCOC(=O)[C@H]1[C@H]2COc3ccccc3[C@@H]2N2C(=O)CN(Cc3ccccc3)C(=O)[C@@]12C`, with -1.92%; and `O=C(c1ccccn1)c1ncc(C(F)(F)F)cc1Cl`, with 9.21%.

In the case of `CCOC(=O)CSc1nnc(NC(=O)C2CC(=O)N(c3ccc(F)cc3)C2)s1` (stereo unspecified), the inhibition was 5.76%. Then `O=C(COc1ccc(F)cc1Br)NCC1COc2ccccc2O1` (stereo unspecified), with 3.31%; and `CCOC(=O)CCCCCC(=O)Nc1ccc2c(c1)CC(=O)N([C@@H](C)CO)C[C@H](C)[C@@H](CN(C)Cc1ccccc1)O2`, with -3.74%.

In the case of `CCOCCCNC(=O)C(NC(=O)c1ccc(=O)[nH]c1)c1ccc(C)cc1` (stereo unspecified), the inhibition was -5.59%. The result for `Cn1nc(C(F)(F)F)c(C(=O)Nc2cccc(C(F)(F)F)c2)c1SCc1ccc(Cl)cc1` reads 33.8% (active); that for `COc1ccc(CN2CC(C(=O)NCCc3ccc(Cl)cc3)CC2=O)cc1` (stereo unspecified), -3.66%; that for `CC1(C(=O)NS(=O)(=O)c2ccccc2Cl)CCN1C(=O)c1cccc(F)c1` (stereo unspecified), 3.33%. Then `FC(F)(F)c1cccc(-c2cc3ccccc3nc2N2CCCC2)c1`, with 2.79%; and `COc1ccc(S(=O)(=O)NC2(C(F)(F)F)N=C3SCCN3C2=O)cc1` (stereo unspecified), with -9.21%; and `O=C(CS(=O)(=O)Cc1ccccc1)Nc1cccnc1`, with -2.16%.

Regarding `C=C(C)c1cccc(C(C)(C)NC(=O)NCCN(CC)CC)c1`, the inhibition is 61.6% (active).

Consider `NS(=O)(=O)c1ccc(NC(=O)COC(=O)C2(c3ccc(F)cc3)CCCC2)cc1`, for which the inhibition was 1.71%. Consider `CC(C)=CCCC1(C)C=Cc2c(ccc3c2[nH]c2cc(O)c(C)cc23)O1` (stereo unspecified), for which the inhibition is -7.94%. The result for `O=C(NNC(=O)C1C2CCC(C2)C1C(=O)O)c1ccc(Cl)cc1` (stereo unspecified) reads 2.59%; that for `O=C1c2ccccc2C(=O)N1CCC(c1ccccc1)c1ccco1` (stereo unspecified), 35.6% (active). Then `CN(Cc1cc2cc(F)ccc2[nH]1)Cc1nc(-c2cnccn2)no1`, with -8.36%. As for `COc1ccc(COC(=O)c2n[nH]c3ccccc23)cc1F`, the inhibition is 3.64%. In the case of `CC(NCCO)C(=O)C12CC3CC(CC(C3)C1)C2` (stereo unspecified), the inhibition is 2.3%. Then `Cn1c2c(c(=O)n(C)c1=O)C1c3ccccc3OCC1C(C)(C)O2` (stereo unspecified), with -10.5%.

As for `Cc1c([N+](=O)[O-])c(N)nn1C`, the inhibition is -10.8%.

Consider `CCN(CC)CCOC(=O)c1ccc(NC(=O)CNC(=O)c2ccccc2)cc1`, for which the inhibition is -1.05%. Regarding `NC(=O)c1cc(S(=O)(=O)NCCCc2ccco2)cs1`, the inhibition is 3.61%.

On to `NC(=O)C1(N2CCCC2)CCN(Cc2ccccc2)CC1`, for which the inhibition is -8.47%. Then `O=C(O)C(=Cc1ccccc1[N+](=O)[O-])c1ccccc1`, with -15.2%; and `CCc1nc2c(OCc3ccc(Cl)cc3Cl)cccn2c1N(C)C(=O)C(C)C`, with -17.6%; and `c1ccc(C(=NNc2nc3ccccc3s2)c2ccccn2)cc1`, with 56.1% (active). Then `COc1ccc(C(=O)Oc2ccc(-c3nnco3)cc2)cc1S(=O)(=O)N1CCOCC1`, with -11.2%; and `OCCC1CN(Cc2ccc3nsnc3c2)CCN1C1CCCCC1` (stereo unspecified), with 26.8% (active). Then `COC(=O)c1ccccc1NC(=O)C1CC(=O)N(c2ccc(OC)cc2)C1` (stereo unspecified), with -8.44%; and `N/C(=N\OC(=O)CCCC(=O)O)c1ncc(C(F)(F)F)cc1Cl`, with 3.64%.

(Values after PubChem BioAssay AID624125 (The Scripps Research Institute Molecular Screening Center, 2012).)
